Data as given in PubChem BioAssay (NCATS).
Several values for one entry are separate records, joined by “and”; a condition that tells them apart may be missing. Identical values can stand only once. Results filed as inconclusive are left out. A number with no mark means an inactive call. Activity calls are given as the source filed them. Calls follow the shape of the dose curve; as a rule, active = well fitted curve in the direction sought with a large enough effect; inconclusive = small, poorly fitted or top-dose-only effect, or another doubt; inactive = no such curve, though single readings can be large or run the other way.

Assay: qHTS Assay for Identifying Gametocytocidal Compounds (AID 743244);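 as to max response: actives lower the fluorescent signal which means gametocytes are killed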
Settings: P. falciparum 3D7 stage III-V gametocytes, alamarBlue, 72 h; max response: active compounds read low
Summary of the method: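 In this qHTS viability screen, late-stage 3D7 gametocytes are incubated with compound for 72 h, then with alamarBlue for 24 h; reduced resorufin fluorescence marks killing.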
% is scaled to controls: 0 for no effect and ±100 for the full control effect; potency is read from the fitted curve at half-maximal effect.

Compound | max response | Potency
CN(Cc1ccc(C(C)(C)C)cc1)Cc1cccc2ccccc12 | 18.1% and -10.3% | 
N#CCC(=O)NN | -7.78% | 
O=C(NCCc1c[nH]c2ccccc12)c1cccnc1 | -3.02% | 
NS(=O)(=O)c1ccc(Cl)c(S(N)(=O)=O)c1 | -1.41% | 
CN(C)CCOC(c1ccc(Cl)cc1)c1ccccn1 (centres undefined) | 1.88% | 
CC(=O)O[C@]1(C(C)=O)CC[C@H]2[C@@H]3C=C(Cl)C4=CC(=O)CC[C@]4(C)[C@H]3CC[C@@]21C | -7.79% | 
FC1(F)C(F)(F)C(F)(F)C2(F)C(F)(F)C(F)(F)C(F)(F)C(F)(F)C2(F)C1(F)F (centres undefined) | -4.02% | 
O=C(O)CCNC(=O)c1ccccc1 | 7.27% | 
CC(C)(C)NCC(O)COc1cccc2c1C[C@H](O)[C@H](O)C2 (some centres undefined) | -0.0039% | 
Cc1cc(-c2ccccc2)nnc1NCCN1CCOCC1 | -0.774% and -9.14% | 
CCc1cc(Cl)c(OC)c(C(=O)NC[C@@H]2CCCN2CC)c1O | -8.19% and -10.7% and 19.5% | 
CN1CCC[C@@H]1CCO[C@](C)(c1ccccc1)c1ccc(Cl)cc1 | -0.809% | 
CC(C)Cc1ccc(CC(=O)O)cc1 | 6.47% | 
NCc1ccccc1Sc1ccccc1CO | -6.07% | 
CC(=O)Nc1ccc(S(=O)(=O)Nc2ccc([N+](=O)[O-])cc2)cc1 | 3.59% | 
CCNC(=O)/C=C/c1cccc(Br)c1 | 3.79% | 
C[N+]1(CC2COC(c3ccccc3)(C3CCCCC3)O2)CCCCC1 (centres undefined) |  | 11.2 µM (active)
CCN1CCCC(OC(=O)C(c2ccccc2)c2ccccc2)C1 (centres undefined) | -3.97% | 
CCC(C(=O)OCCOCCN(CC)CC)c1ccccc1 (centres undefined) | 6.25% | 
COc1cc(C(=O)N2CCCCCCC2)cc(OC)c1OC | 12.8% | 
Cc1cccc(C)c1NC(=O)CN1CCCC1 | 20.5% | 
N[C@H](C(=O)O)[C@@H](O)c1ccc(O)c(O)c1 | 1.39% | 
OCCOCCN1CCN(C2=Nc3ccccc3Sc3ccccc32)CC1 | -0.0618% | 
CC(=O)Nc1ccc(OCC(O)CNC(C)C)cc1 (centres undefined) | -2.82% | 
